Assay results published in PubChem BioAssay AID624291 (National Center for Advancing Translational Sciences (NCATS), 2012).
The campaign covered roughly 350,000 compounds. About 220 (0.063%) were called active. Another 4% or so got no clear call; they are omitted. The sample holds actives, similar compounds and a random draw of the others, so the mix is not that of the screen. A number with no mark means an inactive call. Calls come from the whole dose curve; as a rule, active = well fitted activation curve with a large enough effect; inconclusive = small, poorly fitted or top-dose-only effect; inactive = no such curve, though single readings can be large or run the other way.

test: qHTS for Activators of Integrin-Mediated Alleviation for Muscular Dystrophy; details: alpha7betagal myoblasts, beta-gal FDG fluorescence, 48 h; series mostly up to 38.3 µM; activation: at the top concentration; note: nearly all actives have a fitted effect of over 60% in size;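 for activation: 100% = response of the positive control SU9516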
Method in brief: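 alpha7betagal+/- myoblasts (passage 13, 250/well) treated 48 h at 37C with compounds at 1:260 dilution of DMSO stock. Lysed, then beta-galactosidase activity read as FDG fluorescence (ex 480/em 540) after 30 min, with pre-read for autofluorescence.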
Potency is the fitted concentration of half-maximal effect.

Structure (SMILES) | activation [%] | Potency
CCN(CC)CCN(C(=O)c1ccc2c(c1)CCCC2)c1nc2c(OC)cccc2s1 | -13.2 | 
O=C(Nc1cc(F)ccc1F)c1ccc2c(=O)n3c(nc2c1)CCC3 | 21.5 | 
CC1(C)OC(=O)C2=C(CC(c3ccccc3)OC2CCc2ccccc2)O1 (configuration not stated) | -10.7 | 
CCN(CC)C(=O)C1=C(C)N(Cc2ccc(OC)cc2)C(=O)C(CC(=O)NCc2ccco2)C1 (configuration not stated) | 12.9 | 
O=C(NCCOc1ccccc1)N1[C@H]2CC[C@@H]1C=C(c1ccc(F)cc1OCc1ccccc1)C2 | -42.9 | 
CC(=NNC(N)=O)C1CC2CCC1CC2 (configuration not stated) | 20.4 | 
COCCNC(=O)CSc1nc(N)c(NC(=O)c2ccco2)c(=O)[nH]1 | 12.7 | 
Nc1cc(=O)c2[nH]cnc2[nH]1 | 9.52 | 
CSc1ncnc2c1ncn2CCCNCc1ccco1 | -0.506 | 
Cc1ccc(S(=O)(=O)N2C[C@H]3n4c(=O)ccc(=O)n4C[C@H](OC(=O)NC4CCCC4)[C@@]3(O)C2)cc1 | 2.66 | 
NC(=S)NN=Cc1ccc(OC(=O)COc2cc(Cl)c(Cl)cc2Cl)cn1 | -51.9 | 
CCOC(=O)c1cnn2c(SC)ncnc12 | -0.493 | 
CCCCCCNC(=O)O[C@H]1CN(C(=O)OC(C)C)N(C(=O)OC(C)C)[C@@H]2CN(S(=O)(=O)c3ccc(C)cc3)C[C@]12O | -22.2 | 
O=C(NN=Cc1ccc2c(c1)CCC2)c1ccccc1O | -8.45 | 
CCCCCCN1C[C@@H](O)[C@H](n2cc(COC(=O)c3ccccc3)nn2)C[C@@H]1c1ccc(Cl)cc1 | 12.9 | 
CCOC(=O)c1cc(-c2sc(NC(=O)c3ccccc3)nc2C)n(-c2ccc(Br)cc2)n1 | 9.91 | 
Cc1ccccc1C#CC1=CC(=O)CC(C)(C)C1 | -16.2 | 
CCN(CC)C(=O)C1=C(C)N(Cc2ccc(C(C)(C)C)cc2)C(=O)C(CC(=O)NCc2cccc3ccccc23)C1 (configuration not stated) | 4.29 | 
O=C(NCCN1CCOCC1)C1CCN(S(=O)(=O)c2ccccc2)CC1 | 11.1 | 
O=C(CSc1ncn[nH]1)Nc1nc2c(F)c(F)c(F)cc2s1 | 17.7 | 
C[C@@H]1CN([C@H](C)CO)S(=O)(=O)c2ccc(C#CC3CCCCC3)cc2O[C@H]1CN(C)C(=O)Cc1ccncc1 | -44.2 | 
CCOC(=O)C1CCN(C(=O)c2ccc3c(=O)n4nc(Nc5ccccc5CC)sc4nc3c2)CC1 | -27.7 | 
CC(C)(C)NC(=O)C(=O)NN=C1CCCCCCC1 | 8.01 | 

Structure (SMILES) | activation [%] | Potency
CC(OC(=O)c1cccc(S(=O)(=O)N2CCOCC2)c1)C(=O)NCC1CCCCC1 (configuration not stated) | -9.35 | 
CC1(C)CN(CCc2ccccc2)C(=O)[C@H]1CC(=O)Nc1ccc(Br)cc1 | -10.9 | 
O=C(OCc1ccccc1)N1CCC2CC1c1ccc(-c3ccc4c(c3)OCO4)cc12 (configuration not stated) | -15.9 | 
Cc1ccn2c(-c3csc(Nc4ccc(C(=O)O)cc4)n3)c(C)nc2c1 | -1.17 | 
O=S(=O)(c1cccc(C(F)(F)F)c1)N1c2ccccc2-n2cccc2C1c1cccnc1 (configuration not stated) | -33.7 | 
c1ccc2c(c1)nnn2-c1ccncc1 | 0.175 | 
Cc1cccc(C(=O)C(O)(c2ccccc2)C2CCCCC2=O)c1 (configuration not stated) | 21 | 
CC(=O)c1ccccc1NC(=O)COC(=O)C1COc2ccccc2O1 (configuration not stated) | 2.31 | 
O=C1c2ccccc2-c2ccccc2NC1O (configuration not stated) | -4.86 | 
O=C(C[C@H]1C[C@@H]2c3cc(NC(=O)C4CCC4)ccc3O[C@@H]2[C@H](CO)O1)NC1CCCCC1 | -20.1 | 
Cc1cccc(C(=O)N[C@H](C(=O)NCc2cccs2)C(C)C)c1 | 2.9 | 
CC1CCCC(NC(=O)COC(=O)c2ccccc2C(=O)N(C)C2CCCCC2)C1C (configuration not stated) | -0.167 | 
C=CCn1nc(C(=O)OCC)cc1-c1sc(NC(=O)c2ccccc2)nc1C | 2.38 | 
C[C@@H]1CN([C@@H](C)CO)C(=O)CCCn2nncc2CO[C@H]1CN(C)Cc1ccc(C(F)(F)F)cc1 | -6.93 | 
CCN(CC)C(=O)C1=C(C)N(Cc2ccc(F)cc2)C(=O)C(CC(=O)NCc2cccc3ccccc23)C1 (configuration not stated) | 13.7 | 
CC1=C(C(=O)Nc2cccc(C(=O)NCC(C)c3ccccc3)c2)SCCO1 (configuration not stated) | 1.28 | 
CCc1nnc(NC(=O)c2ccco2)s1 | -11.4 | 
COc1cccc(NC(=O)N(C)C[C@@H]2Oc3ncc(Br)cc3C(=O)N([C@@H](C)CO)C[C@H]2C)c1 | -11.6 | 
C[C@H]1CN([C@@H](C)CO)C(=O)CCCn2nncc2CO[C@@H]1CN(C)S(=O)(=O)c1cccc(C#N)c1 | 13.4 | 
CNC(=O)C[C@H]1C(=O)N(c2ccc(OC)cc2)C[C@@H]1Cc1ccccc1 | 25.2 | 
COc1ccc(-c2c(C#N)cnc(C)c2C)c(O)c1OC | 4.61 | 
COc1ccc(-c2ccc(CN3C(CC(C)C)C(=O)N(Cc4cn(CC5CCCCC5)nn4)CCS3(=O)=O)cc2)cc1 (configuration not stated) | -40.1 | 
Cc1ccc(-c2ccc(CN3C(C(C)C)C(=O)N(Cc4cn(CCC5OCCCO5)nn4)CCS3(=O)=O)cc2)cc1 (configuration not stated) | 18.3 | 

Structure (SMILES) | activation [%] | Potency
O[C@@H]1C[C@H](c2ccccc2)N(Cc2cccs2)C[C@H]1n1cc(C2CC2)nn1 | 8.05 | 
Cc1ccc(-c2ccc(CN3C(C(C)C)C(=O)N(Cc4cn(CCC5OCCO5)nn4)CCS3(=O)=O)cc2)cc1 (configuration not stated) | -36.9 | 
CC(=O)Nc1ccc(NC(=O)[C@@H](NC(=O)c2cccc(C)c2)C(C)C)cc1 |  | 5.62 µM (active)
CSC1=NN(c2ccccc2)CN(c2ccccc2)N1C | 21.1 | 
CCOc1ccc(S(=O)(=O)NCCC(=O)NNC(=O)c2ccc(F)cc2)cc1 | 16.7 | 
Cc1ccc(NC(=O)Cn2sc3ccccc3c2=O)cc1 | -59 | 
CCOc1cc(/C=N/NC(=O)c2ccncc2)cc(Br)c1O | 4.83 | 
COc1ccc(NC(=O)c2cc(=O)[nH]c3ccccc23)cc1S(=O)(=O)N1CCOCC1 | -4.2 | 
CCc1nnc(NC(=O)[C@@H](NC(=O)c2cccc(C)c2)C(C)C)s1 | -7.54 | 
CC1(C)CC(=O)C=C(c2ccccc2CO)C1=O | -11.1 | 
Cc1ccc(CN(C)C[C@@H]2OCc3cnnn3CCCC(=O)N([C@@H](C)CO)C[C@H]2C)cc1 | 10.6 | 
COc1ccc(OC)c(NC(=O)C2CCCN2S(=O)(=O)c2ccc3c(c2)CC(C)N3C(C)=O)c1 (configuration not stated) | 5.18 | 
COc1ccc(S(=O)(=O)N2CCN(CC(=O)N3CCNC3=O)CC2)cc1OC | 18.1 | 
COc1ccc(NC(=O)N(C)C[C@H]2Oc3ncc(C#C[C@@H](C)O)cc3C(=O)N([C@H](C)CO)C[C@H]2C)cc1 | 0 | 
COc1cc(C(=O)OCCCN2CCOCC2)cc(OC)c1OC | -16.1 | 
CCCc1ccc(S(=O)(=O)N2CCN(C(=O)c3cc(C)on3)CC2)cc1 | -5.39 | 
COc1ncnc2c1ncn2CCCNCCN1CCOCC1 | -5.29 | 
Cc1ccn(CC(=O)NC2CCCN(Cc3ccccc3F)C2)n1 (configuration not stated) | -2.09 | 
C[C@H](CO)N1C[C@H](C)[C@@H](CN(C)C(=O)c2cnccn2)Oc2ncc(Br)cc2C1=O | -23.7 | 
C[C@H](CO)N1C[C@H](C)[C@@H](CN(C)S(=O)(=O)c2ccc(Oc3ccccc3)cc2)OCc2cn(nn2)CCCC1=O | -14.8 | 
OCC1OC(n2cnc3c(N4CCCC4)ncnc32)C(O)C1O (configuration not stated) | 28 | 
CCc1ccccc1NC(=O)CN1CCN(C(=O)c2cc(C3CC3)nn2-c2ccccc2)CC1 | 2.65 | 
COc1ccccc1C(=O)NC(=S)Nc1ccc(N2CCOCC2)cc1 | 13.2 | 

Structure (SMILES) | activation [%] | Potency
CCC(Oc1ccccc1)C(=O)OCC(=O)Nc1c(C)nn(-c2ccccc2)c1C (configuration not stated) | -14.5 | 
CC(C)NC(=S)NN=C1CCCCCCCCCCC1 |  | 3.16 µM (active)
O=C(CCc1ccc(O)cc1)NN=Cc1cc(Br)ccc1O | -56 | 
C[C@@H]1CCCCO[C@H](CN(C)Cc2ccccc2)[C@@H](C)CN([C@H](C)CO)C(=O)c2cc(NS(=O)(=O)c3ccc(Cl)cc3)ccc2O1 | 0 | 
CC1(C2CC2)NC(=O)N(CC(=O)N2CCN(c3ccccc3F)CC2)C1=O (configuration not stated) | 15.2 | 
C#Cc1cc(N2CCN(C(=O)c3ccoc3)CC2)n2nc(-c3cccc(Cl)c3)cc2n1 | -66.7 | 
Cn1c(CCN2CCN(c3ccccn3)CC2)nc2cc(NS(=O)(=O)c3ccc(F)cc3)ccc21 | -19.2 | 
Cc1ccc(S(=O)(=O)N2CCOCC2)cc1NC(=O)c1ccncc1 | -8.16 | 
CN(C)C(CNC(=O)c1cccc(S(=O)(=O)N2CCc3ccccc3C2)c1)c1ccccc1 (configuration not stated) | -22.3 | 
O=C(Nc1ccc2c(c1)[C@@H]1C[C@@H](CC(=O)N3CCCCC3)O[C@@H](CO)[C@@H]1O2)NC1CCCCC1 | -1.68 | 
CCN1CCN(CCNC(=O)c2ccc3c(c2)NC(=O)/C(=C\c2cccc(Cl)c2)S3)CC1 | 18.1 | 
COc1ccc(-c2ccc3[nH]c4c(c3c2)CCN2C[C@H]3[C@H](C)ON(C)[C@H]3C[C@@H]42)cc1 | -35.2 | 
CCOC(=O)C(=Cc1ccccc1)C(=O)c1ccccc1 | -44 | 
CC1(c2cccc(Br)c2)NC(=O)N(CC(=O)NCCC2=CCCCC2)C1=O (configuration not stated) | 4.18 | 
COc1ccc(OC)c(C(=O)NC2CCCc3c2cnn3-c2cc(C)cc(C)c2)c1 (configuration not stated) | 0.675 | 
O=C(NCCS(=O)(=O)N1CCN(c2ccccc2)CC1)c1cc(=O)c2ccccc2o1 | 6.87 | 
COc1ccc(S(=O)(=O)N2CCC(C(=O)NCCC(=O)Nc3ccccc3OC)CC2)cc1 | -6.92 | 
C/C(=N\NC(=S)NC(C)C)c1ccc(C(C)(C)C)cc1 | 0.502 | 
N#CCCN(C(=O)Nc1ccc(Cl)c(Cl)c1)C1CCCCC1 | 27.3 | 
COCOCCn1cc(CN2CCS(=O)(=O)N(Cc3ccc(-c4ccccc4)cc3)C(CC(C)C)C2=O)nn1 (configuration not stated) | -33.9 | 
CCCCN(C(C)=O)c1ccc2c(c1)C1CC2CCN1Cc1ccccc1 (configuration not stated) | -16.5 | 
Cc1ccc(CCNC(=O)CN2C(=O)CSc3ccc(S(=O)(=O)N4CCOCC4)cc32)cc1 | -2.83 | 
O=C(O)C1=C(C(=O)O)C2CCC1C2 | 12.3 | 
